LEDGF integ inh = blockers of LEDGF/p75-dependent integrase strand transfer – biochemical, TR-FRET, high throughput, primary screen. TR-FRET IN-LEDGF/p75 DNA integration, Eu/Cy5. inhibition, % at 3.7 µM. 370,000 compounds, 0.64% hits;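 active = inhibition above the screen-wide mean plus 3 SD, cut at about 13% in these data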;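 also: signal is the Cy5 over europium emission ratio at 671 and 618 nm; 0% = plate median of compound wells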
rCAG RNA binder = binders of r(CAG) RNA repeats, primary screen, biochemical, fluorescence; r(CAG) RNA repeat, TO-PRO-1 dye displacement fluorescence; AID 651821, 2012; 370,000 compounds, 1.3% hits; inhibition, % at 3 µM;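 active = inhibition above the plate cutoff, the mean of all test compounds on that plate plus 3 SD, cut at about 35% in these data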;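 also: 0% = DMSO alone and 100% = 100 µM mitoxantrone as full dye displacement; higher means more dye released from RNA so lower well fluorescence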
PRMT1 FP inh = PRMT1 methyltransferase inhibitors, primary screen, biochemical, fluorescence polarization. Protein arginine N-methyltransferase 1 (Homo sapiens), Q99873. inhibition, % at 2.79 µM. 370,000 compounds, 1.3% hits. AID 652257, 2013. recombinant PRMT1, activity-based probe fluorescence polarization;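 active = inhibition above about 21% made by adding two undisclosed values, limit read from the data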
ABHD5 PLIN5 PPI = ABHD5-PLIN5 interaction inhibitors, primary screen, cell lysate, split luciferase complementation, luminescence | Split G. princeps luciferase complementation, 4 h | inhibition, % at 4 µM | 360,000 compounds, 0.78% hits;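 active = inhibition above the mean inhibition across every tested compound plus 3 SD, cut at about 22% in these data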;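 also: 0% = DMSO only wells and the 100% control is not disclosed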
Target sequence (Q00G26 whole entry, looked up): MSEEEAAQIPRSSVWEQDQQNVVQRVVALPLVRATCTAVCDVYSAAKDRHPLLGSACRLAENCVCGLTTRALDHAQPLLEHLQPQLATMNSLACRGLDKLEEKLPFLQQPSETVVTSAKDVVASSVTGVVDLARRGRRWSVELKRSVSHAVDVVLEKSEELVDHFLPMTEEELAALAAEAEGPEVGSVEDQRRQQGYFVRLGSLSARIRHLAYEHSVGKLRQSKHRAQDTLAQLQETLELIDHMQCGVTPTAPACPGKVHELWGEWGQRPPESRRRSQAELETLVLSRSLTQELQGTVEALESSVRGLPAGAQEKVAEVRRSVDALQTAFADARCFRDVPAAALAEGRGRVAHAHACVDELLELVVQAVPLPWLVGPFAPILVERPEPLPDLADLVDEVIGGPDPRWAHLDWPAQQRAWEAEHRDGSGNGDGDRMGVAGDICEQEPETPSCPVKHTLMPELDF
Target sequence (Q8WTS1 whole entry, looked up): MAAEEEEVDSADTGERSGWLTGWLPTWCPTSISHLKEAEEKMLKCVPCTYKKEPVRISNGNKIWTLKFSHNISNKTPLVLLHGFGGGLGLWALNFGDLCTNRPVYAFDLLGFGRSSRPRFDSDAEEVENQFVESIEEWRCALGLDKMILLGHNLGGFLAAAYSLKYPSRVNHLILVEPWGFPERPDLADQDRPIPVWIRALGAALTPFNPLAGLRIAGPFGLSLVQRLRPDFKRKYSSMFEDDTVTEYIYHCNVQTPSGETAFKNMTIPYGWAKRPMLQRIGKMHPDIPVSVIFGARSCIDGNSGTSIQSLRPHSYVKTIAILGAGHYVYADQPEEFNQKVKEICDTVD
UHRF1 binding = UHRF1 methylated DNA binding inhibitors, primary screen, counter-screen for MBD2 inhibitor project, biochemical, TR-FRET, human UHRF1, single concentration; E3 ubiquitin-protein ligase UHRF1 (Homo sapiens), Q96T88; UHRF1 binding to methylated oligo; inhibition, % at 4.4 µM; 370,000 compounds, 0.75% hits; in the data active = inhibition above about 21%;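 also: UHRF1 SRA domain binding a hemimethylated CpG hairpin DNA probe; 0% = median of test compound wells and 100% = reference inhibitor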
MBD2 DNA inh = inhibitors of MBD2 binding to methylated DNA, primary screen, biochemical, TR-FRET, DNA-binding domain, human; inhibition, % at 4.4 µM; MBD2 binding to methylated oligonucleotide; 370,000 compounds, 0.31% hits; Methyl-CpG-binding domain protein 2 (Homo sapiens), Q9UBB5; in the data active = inhibition above about 13%
rCAG binder conf = small molecules binding CAG repeat RNA – biochemical, fluorescence, confirmation | shares compounds with rCAG RNA binder | r(CAG) RNA repeat, TO-PRO-1 dye displacement fluorescence | inhibition, % at 3 µM | 4,300 compounds, 70% hits;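 active = inhibition above a per-plate cutoff, the mean inhibition of sample wells plus 3 SD, cut at about 35% in these data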;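 also: loss of TO-PRO-1 fluorescence as compound displaces dye from 1x1 AA loop RNA; 0% = DMSO only wells and 100% = 100 µM mitoxantrone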
dCAG dye counter = displacement of TO-PRO-1 from CAG DNA duplex, counter-screen for rCAG RNA repeat binder project, biochemical, fluorescence, TO-PRO-1 dye, d(CAG) DNA oligo; shares compounds with rCAG RNA binder; d(CAG) DNA oligo TO-PRO-1 dye displacement; inhibition, % at 3 µM; 4,300 compounds, 94% hits;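 active = inhibition above its plate's cutoff, the mean test-well inhibition plus 3 SD, cut at about 4.8% in these data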;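 also: 0% = DNA dye mix with DMSO and 100% = 100 µM mitoxantrone; hits displace the dye from DNA and so lower well fluorescence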
dCAG dye DR = inhibitors of DNA CAG/GTC TO-PRO-1 complex, dose response, counter-screen for rCAG RNA repeat binder project, biochemical, fluorescence, TO-PRO-1 dye. shares compounds with rCAG RNA binder. DNA CAG/GTC duplex TO-PRO-1 dye displacement fluorescence. IC50, µM. 250 compounds, 20% hits. AID 686960, 2013; in the data active = IC50 below about 10 µM
An asterisk follows results filed as active; i = inactive; x = no result given. Rows were chosen to be rich in hits. Some 4.1% of all compounds tested hit in one or more screens of this group.

SMILES	LEDGF integ inh	rCAG RNA binder	PRMT1 FP inh	ABHD5 PLIN5 PPI	UHRF1 binding	MBD2 DNA inh	rCAG binder conf	dCAG dye counter	others
CC(C)NC(=O)C1CCN(c2cncnc2)CC1	0	4	-5	x	1	3	x	x
Oc1ccc(Nc2nc(-c3ccccc3F)nc3ccccc23)cc1	5	1	0	-3	-3	1	x	x
COc1cc(NS(=O)(=O)c2ccc(N/C=C(\C=O)c3nc4ccccc4o3)cc2)nc(OC)n1	0	35*	3	-4	-1	1	39*	11*
COc1cc(/C=C2\SC(=S)N(CC(=O)O)C2=O)ccc1OC(=O)c1ccco1	7	46*	-1	-17	-7	0	45*	13*
CCc1ccc(NC(=O)c2ccc3c(c2)C(=O)N(Cc2ccco2)C3=O)cc1	6	35*	13	20	2	-1	23	14*
Brc1ccc(N2O[C@H]3C=C[C@@H]2C3)nc1	3	10	15	x	-4	-1	x	x
CCCn1nc([N+](=O)[O-])c(C(C#N)c2nc3ccccc3s2)c(Cl)c1=O (configuration not stated)	-1	88*	28*	11	-3	-1	83*	46*
O=C(Nc1c(-c2ccc(Cl)cc2)[nH][nH]c1=O)c1ccccc1Cl	-5	11	3	-32	-8	-5	x	x
COc1ccc(-n2c(O)c(/C=N/Nc3nc(C)cc(C)n3)c3ccccc3c2=O)cc1OC	4	4	3	-1	-3	-4	x	x
O=C(O)c1ccc(Cl)c(S(=O)(=O)N(Cc2ccccc2)c2ccccc2)c1	-1	38*	-1	7	2	0	39*	9.6*
CC(C)(C)OC(=O)N1CCC(N[C@@H](Cc2c[nH]c3ccccc23)C(=O)NCC(c2ccccc2)c2ccccc2)(C(=O)NC2CCCCC2)CC1	2	x	1	x	3	5	x	x
COC(=O)C1CCC(CNC(=O)C(Cc2ccc3c(c2)OCO3)NC(C)=O)CC1 (configuration not stated)	-1	3	-1	x	-2	1	x	x
Cc1ccc([C@H]2C(C(=O)O)=CC[C@@H](c3ccc(C(C)C)cc3)N2S(=O)(=O)c2ccc(C)cc2)cc1	7	88*	0	-8	-2	-2	81*	48*
Cc1ccc2c(c1)CCCN2S(=O)(=O)c1cccc(C(=O)Nc2ccccc2C(=O)O)c1	6	83*	-6	5	1	0	85*	63*
O=C(COC(=O)/C=C/c1ccco1)Nc1ncc(Cl)cc1Cl	5	7	15	-1	8	-4	x	x
COC(=O)c1cc2c(c3c4cc(F)ccc4n(S(=O)(=O)c4ccccc4)c13)C(=O)N(Cc1ccccc1)C2	3	12	-5	x	-4	-1	x	x
C(#CC1=CCCCC1)CNCc1ccccc1	-1	3	2	x	1	2	x	x
COc1ccc(CCn2c(O)cc3nn(-c4nc5ccccc5s4)c(=O)c-3c2C)cc1	3	67*	7	-4	2	6	84*	51*
Cc1cc(-c2n[nH]c(=S)n2/N=C/c2cccc(O)c2)n[nH]1	-3	-4	2	0	1	1	x	x
COc1ccc(Nc2nc3ccccc3nc2NS(=O)(=O)c2cccs2)cc1	5	42*	-2	1	2	-9	74*	36*
COc1ccc2c(c1)c1ccc3c(c1n2C)C(=O)C=CC3=O	-1	54*	12	20	-8	-8	11	8.3*
CCCCCN1CCCCC(NC(=O)CSc2ccccc2)C1=O (configuration not stated)	-1	-3	1	x	0	0	x	x
CCOc1ccc(OCCC(=O)OCC(=O)Nc2ccc3c(c2)OCO3)cc1	-5	3	2	-3	5	0	x	x
O=C(/C=C/c1ccco1)NC(=S)Nc1cccc([N+](=O)[O-])c1	11	54*	20	23*	2	-2	33	18*
CN(C)S(=O)(=O)c1cccc(NC(=S)NNC(=O)c2cc3ccccc3cc2O)c1	-1	87*	4	4	-3	-3	86*	56*
COc1cc(/C=C/C(=O)O)cc(S(=O)(=O)Nc2ccc(F)cc2)c1OC	1	2	0	-1	-1	1	x	x

Compound activity (PubChem BioAssay)
